Compounds with a hit are over-represented: about 2.7% of the library has one in this group of screens.
HIF-2a block: inhibitors of HIF-2a; 786-0 RCC cells HIF-2a reporter, luciferase luminescence, overnight; inhibition, % at 18.8 µM; actives 0.72% (n = 360,000); AID 624352;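 active = inhibition of the luminescence signal of 40% or more relative to plate controls, in a single-dose primary screen at 18.75 µM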
MITF TRPM1 inh: reduces MITF-dependent TRPM1 promoter luciferase signal; actives 0.83% (n = 330,000); inhibition, % at 12.5 µM; SK-MEL-5 TRPM1 promoter luciferase, 24 h;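 active = mean inhibition across replicates of 60% or more, whatever share of single replicates reaches that level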
KKLEB cytotox: reduces viability of KKLEB cystic fibrosis airway cells | KKLEB CF airway cells viability, ATPlite luminescence, overnight; active compounds read low; cells stimulated with P. aeruginosa culture filtrate | activity change (cytotoxicity), % at 5 µM | actives 0.36% (n = 360,000) | AID 602141;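 active = corrected activity change at or below -50% at 5 µM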
Peg3 prom inh: inhibitors of Peg3 promoter; AID 588405; actives 1.7% (n = 360,000); HeLa PEG-Prom luciferase reporter, luminescence, overnight; inhibition, % at 20 µM;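 active = inhibition of at least 50% at 20 µM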
CF NFkB inh: inhibitors of cystic fibrosis induced NF-kB; KKLEB NF-kB-GFP reporter, PAF-induced, GFP fluorescence overnight; actives 0.86% (n = 360,000); inhibition, % at 5 µM;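 active = at least 50% inhibition at 5 µM, scaled per plate between neutral and stimulator controls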;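 note: PAF is a Pseudomonas aeruginosa culture filtrate used as stimulus; plate controls were PAF-stimulated DMSO wells for no effect and unstimulated DMSO wells for full effect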
Shn3 3UTR inh: inhibitors of Schnurri-3 3'UTR reporter in osteoblasts. actives 0.52% (n = 360,000). Clone20 osteoblast Shn3 3'UTR firefly luciferase, 24 h. inhibition, % at 12.5 µM;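 active = mean inhibition of at least 75% with every replicate also reaching 75%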;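 note: 0% = median of neutral control wells and 100% = pilot-screen positive control compound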
An asterisk follows results filed as active; x = no result given.

SMILES | HIF-2a block | MITF TRPM1 inh | KKLEB cytotox | Peg3 prom inh | CF NFkB inh | Shn3 3UTR inh
CCc1noc(C)c1C(=O)N(C)CC(=O)Nc1ccc(Br)cc1C | 15 | 6 | 0 | 0 | -8 | 14
COc1ccc(-c2coc3c(C(=O)NCc4ccc(OC)c(OC)c4)cccc23)c(C)c1 | 17 | x | -15 | 9 | 19 | 90*
Nc1ccc(C(=O)NN2C(=O)[C@H](Cl)C2c2ccc(Cl)cc2)cc1 (some centres not stated) | 11 | 81* | -79* | 102* | 91* | 99*
Cc1cccc(CN2CCC(C(=O)Nc3cccc(-c4cccc(F)c4)c3)CC2)n1 | 14 | 26 | -13 | 29 | 0 | 26
CCOc1ccc(C(=O)Nc2ccccc2-c2ccccc2)cc1Cl | -23 | -9 | 14 | -21 | -7 | 22
COc1ccc(Nc2nc(Nc3ccc(OC)cc3)nc(-n3[nH]c(=O)c(C)c3C)n2)cc1 | -40 | 3 | -31 | 48 | 87* | 81*
C=C(CC[C@@H](O)C(C)(C)O)[C@H]1CC[C@]2(C)[C@@H]1CCC1[C@@]3(C)CCC(=O)C(C)(C)C3CC[C@]12C (some centres not stated) | 6 | 3 | -20 | 5 | 25 | 19
CCc1cc(C(=O)N2CCCc3ccccc32)sc1C | -92 | -1 | 14 | -45 | 16 | -20
CCN(CC)c1ccc(-c2nn3c(-c4ccccc4OC)nnc3s2)cc1 | 27 | 49 | -48 | 22 | 53* | 42
Oc1c(C(c2ccccn2)N2CCCCC2)cc(Cl)c2cccnc12 (configuration not stated) | 13 | 25 | -9 | 23 | -9 | 20
Cc1c(NC(=O)C(C)OC(=O)CCOc2ccccc2)c(=O)n(-c2ccccc2)n1C (configuration not stated) | 9 | 5 | 0 | 11 | 16 | -32
CC(=O)NC1C(O)OC(CO)C(O)C1O (configuration not stated) | 9 | 2 | 9 | -7 | -12 | 97*
O=C1CC(SCc2nc3ccccc3[nH]2)C(=O)N1c1cccc(Cl)c1 (configuration not stated) | 2 | 9 | -16 | 0 | 7 | 0
N=C1/C(=C\c2ccc(-c3ccc(C(=O)O)cc3)o2)C(=O)N=C2SC=C(c3ccccc3)N12 | -7 | 11 | -5 | -9 | 72* | -20
CN(CC(=O)Nc1ccccc1Sc1ccccc1)C1CCCCC1 | 16 | 12 | -10 | 5 | 16 | -24
Cc1cc(SCC(=O)OC/C(O)=C(\C#N)c2nc3ccccc3[nH]2)c(C)cc1Br | 7 | 32 | 4 | 51* | -11 | -2
CCOc1ccccc1/C=C/C(=O)NCC(=O)N1CCC(N(C)C2CCCCC2C)CC1 (configuration not stated) | 5 | 6 | 6 | -8 | -6 | 7
Clc1ccc(-n2cnc3c(Cl)ncnc32)cc1Cl | 0 | 5 | -8 | 74* | -3 | 22
CCn1cc(C(=O)Nc2sc(C)c(C)c2C(=O)OC)cn1 | 4 | -9 | 6 | 16 | 1 | 9
CCCOc1ccc(NC(=O)CC2C(=O)N(c3ccc(OCC)cc3)C(=S)N2C2CC2)cc1 (configuration not stated) | 7 | 75* | -9 | 28 | 7 | 22
CCc1ccc(-n2c(SCC(=O)c3ccc4c(c3)NC(=O)CO4)nc3ccccc3c2=O)cc1 | 9 | 35 | -4 | 11 | -8 | -1
O=C(/C=C/c1cccc([N+](=O)[O-])c1)c1ccc([N+](=O)[O-])o1 | 44* | 99* | -89* | 100* | 97* | 97*
O=C(NNC(=O)C1CCN(S(=O)(=O)c2ccc(Cl)cc2)CC1)c1ccccc1O | 8 | 24 | 11 | 23 | 4 | 87*
O=C(NCCS(=O)(=O)N1CCN(c2ccccc2F)CC1)c1ccc2c(c1)OCO2 | 7 | 1 | -13 | 0 | -3 | -5
COc1ccc(COc2ccc3c(C)cc(=O)oc3c2)cc1 | -331 | -68 | 7 | -382 | 16 | -44
CC(NC(=O)C12CC3CC(CC(C3)C1)C2)C(=O)N/N=C/C1=C(N2CCOCC2)C(=C\c2cccc([N+](=O)[O-])c2)/CC1 (configuration not stated) | 17 | 14 | -1 | 20 | 5 | 13
CCC(C)NCC(=O)Nc1ccc(-c2nc3cc(NC(=O)CNC(C)CC)ccc3o2)cc1 (configuration not stated) | -9 | 84* | 4 | 108* | -12 | 9

Assay outcomes (PubChem)
